From PubChem BioAssay
PfHsp90 set2 – growth inhibition of PfHsp90-expressing yeast, primary screen, antimalarial PfHsp90 inhibitor project, S. cerevisiae, BacTiter-Glo luminescence, single point, set 2 | BacTiter-Glo ATP, 48 h; yeast lacking PDR1 and PDR3 efflux regulators | inhibition, % at 9.4 µM | 310,000 compounds, 0.32% hits | AID 504621, 2011;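 active means every replicate shows inhibition above about 80%, whatever the replicate mean, limit read from the data; inconclusive means mean inhibition reaches the set limit but some replicate falls short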
SKKanGAS inh – S. pyogenes SKKanGAS growth inhibitors in kanamycin, primary screen, streptokinase expression inhibitor project, SKKanGAS strain, BacTiter-Glo luminescence; AID 1662, 2009; inhibition, % at 7.5 µM; 300,000 compounds, 1.3% hits; 6 h;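 active means mean replicate score, as percent of positive control median, at least 50; inconclusive means mean below 50 but one replicate at or above 50; inactive means mean and every replicate below 50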;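 further: strain carries kanamycin resistance gene driven by streptokinase promoter and grows in 40 µg/ml kanamycin; loss of luminescence reflects streptokinase promoter inhibition or plain growth inhibition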
tim10-1 inh – growth inhibitors of tim10-1 mutant yeast, primary screen, luminescence, uHTS; S. cerevisiae tim10-1 ts strain growth, BacTiter-Glo, 24 h; AID 463190, 2010; inhibition, % at 20 µM; 330,000 compounds, 2.2% hits;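 active means inhibition of at least 40%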;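 further: mutant grown at 25 °C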
ATG4B inh – ATG4B protease inhibitors, primary screen, biochemical, fluorescence, uHTS. Cysteine protease ATG4B (Homo sapiens), Q9Y4P1. ATG4B cleavage of LC3-PLA2, NBD-HPC fluorescence, 1 h. inhibition, % at 8.33 µM. 340,000 compounds, 0.51% hits. AID 504462, 2011; in the data active means inhibition above about 40%
Target sequence (Q9Y4P1 whole entry, looked up): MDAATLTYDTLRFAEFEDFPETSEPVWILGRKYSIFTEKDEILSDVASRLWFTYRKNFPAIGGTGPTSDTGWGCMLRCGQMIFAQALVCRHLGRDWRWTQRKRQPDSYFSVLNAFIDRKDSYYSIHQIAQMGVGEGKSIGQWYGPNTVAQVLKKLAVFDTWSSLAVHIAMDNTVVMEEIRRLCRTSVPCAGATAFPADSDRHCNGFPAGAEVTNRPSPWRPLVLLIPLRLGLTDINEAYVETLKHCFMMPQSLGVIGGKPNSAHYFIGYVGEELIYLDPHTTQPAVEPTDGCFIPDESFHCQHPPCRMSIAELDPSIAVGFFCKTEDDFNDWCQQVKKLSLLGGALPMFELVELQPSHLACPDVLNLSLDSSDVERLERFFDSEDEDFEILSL
tim23-1 inh – growth inhibitors of tim23-1 mutant yeast, primary screen, luminescence, uHTS. S. cerevisiae tim23-1 growth, BacTiter-Glo luminescence, 24 h. inhibition, % at 20 µM. 330,000 compounds, 1.3% hits. AID 463212, 2010;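 active means growth inhibition of the mutant yeast at or above 50%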;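 further: temperature-sensitive mutant grown at 25 °C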
TIM10 inh – growth inhibitors of isogenic TIM10 control yeast, primary screen, counter-screen for tim10-1 yeast inhibitor project, luminescence, uHTS; S. cerevisiae TIM10 strain growth, BacTiter-Glo luminescence, 24 h; inhibition, % at 10 µM; 330,000 compounds, 1.4% hits; AID 463195, 2010;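 active means inhibition of 40% or more at the single tested concentration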;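 further: wild-type TIM10 isogenic control strain grown at permissive 25 °C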
Of the large screens only hits and unclear results are named; the others gave an inactive call. A selection: hits, their analogues and other compounds. The true share with any hit is near 4.7%.

CCn1c(CNC(=O)c2ccccc2F)nnc1SCCOc1ccccc1	none
COc1ccc(NC(=O)Cc2c(F)c(F)c(F)c(F)c2F)cc1OC	none
COC(=O)C1N2C(=O)[C@@H](NC(=O)COc3ccccc3)[C@H]2SC1(C)C (stereo not given in full)	SKKanGAS inh 96.2 (no result: PfHsp90 set2)
CNC[C@H](CC1CCCCC1)NC[C@H](Cc1ccccc1)NCCC12CC3CC(CC(C3)C1)C2	SKKanGAS inh 98
O=C(NNC(=O)c1cccs1)c1cccc(F)c1	none
C(=C\c1ccc2ccccc2n1)/c1ccccc1	none
CCC(C)(C)NC(=O)c1ccc(S(=O)(=O)N(C)c2ccccc2OC)cc1	none
N#Cc1ccccc1OCC(=O)Nc1cccc(S(=O)(=O)N2CCCC2)c1	none (no result: SKKanGAS inh)
C/C(=N\NC(=O)c1ccc(C)cc1)c1c(C)[nH]n(-c2ccccc2)c1=O	SKKanGAS inh 56
O=C(/C=C(\c1ccc(Cl)cc1)n1cncn1)c1ccc(Cl)cc1	none
CCC(=O)Nc1nnc(S(=O)(=O)N(CC)c2ccc(OC)cc2)s1	none
CCC(NC(=O)CCc1c(C)c2cc3c(C)c(C)oc3cc2oc1=O)C(=O)N[C@@H](Cc1ccccc1)C(=O)O (stereo not given in full)	SKKanGAS inh 61.0
Cc1ccc(S(=O)(=O)Nc2cccc3ncccc23)s1	SKKanGAS inh 71
Cc1cccc(NC2=Nc3ccccc3N3C2=Nc2c(c(C)nn2-c2ccccc2)C3c2ccc(O)c(O)c2)c1 (stereo not given)	SKKanGAS inh 99
CC(=O)c1ccc(NC(=O)NC2CCCc3ccccc32)cc1 (stereo not given)	SKKanGAS inh inconclusive
Cc1cccc2nc(COc3ccc4ccccc4c3Br)cn12	SKKanGAS inh 63.9
Cc1c(CCCl)c(Cl)n2c(nc3ccccc32)c1C#N	PfHsp90 set2 103 (no result: SKKanGAS inh, tim10-1 inh, tim23-1 inh, TIM10 inh)
COc1ccc(-c2nnc(CSc3nc4ccccc4c(=O)n3C)o2)cc1OC	none
CC1(C)Cc2ccccc2-c2c1c(=O)n(Cc1ccccc1)c1nnnn21	SKKanGAS inh 60 (no result: PfHsp90 set2)
Cc1ccc(C(C)C)c(OCc2nn(CC(=O)c3ccc(Cl)cc3)c3[n+]2CCCCC3)c1	none (no result: PfHsp90 set2)
Oc1[nH]c(N=C2N=c3ccccc3=N2)c2ccccc12	SKKanGAS inh 82 (no result: tim10-1 inh, tim23-1 inh, TIM10 inh)
COc1ccc(NC(=O)c2cccc3c2C(=O)N(C2CCCCC2)C3)cc1	none
CN(C)/C=C/C(=O)/C=C/c1cn(-c2ncc(C(F)(F)F)cc2Cl)c2ccccc12	PfHsp90 set2 121
COc1cccc(/C=N/Nc2cc(N3CCOCC3)ncn2)c1O	SKKanGAS inh 99
Cn1nccc1C(=O)N/N=C/c1c(O)ccc2ccccc12	none
Cc1ccc(NC(=S)NC(=O)c2ccc(F)cc2)cc1S(=O)(=O)Nc1cccc(Cl)c1	SKKanGAS inh 70
O=C(COc1ccc(Nc2ccccc2)cc1)OCC(=O)N1CCCCC1	none
CN(C)C(=O)c1nnc(Cc2ccc(Cl)cc2)o1	none
O=c1[nH]c(CSc2ccccn2)nc2c1cnn2-c1ccccc1	none
CC1=C(C(=O)Nc2ccc([N+](=O)[O-])cc2)C(c2cccc(C(F)(F)F)c2)NC(=S)N1c1ccccc1 (stereo not given)	SKKanGAS inh 50.4 (no result: PfHsp90 set2)
CC(=O)NC(c1cc(F)c2cccnc2c1O)C1CC1 (stereo not given)	none (no result: PfHsp90 set2, SKKanGAS inh)
O=C(Nc1ccc(Cl)cc1)Nc1nc(-c2ccccc2O)cs1	SKKanGAS inh 61
Cc1cc(C)c2c(C(C)(C)C)nn(-c3ccccc3)c2n1	SKKanGAS inh 60.0
Cc1cccc(C(=O)NC(=S)NNC(=O)c2ccc(Cl)cc2)c1	SKKanGAS inh 105 (no result: tim10-1 inh, tim23-1 inh, TIM10 inh)
O=C(N/N=C/c1ccc[nH]1)c1ccccc1OCc1ccccc1Cl	none
OCCNc1nc(Nc2ccccc2C(F)(F)F)nc(N2CCCC2)n1	none
